The record followed here is ChEMBL document CHEMBL2218924, “A broad activity screen in support of a chemogenomic map for kinase signalling research and drug discovery” (Biochem J, 2013).

The target of assay [1] is T1, Serine/threonine-protein kinase 17A (Homo sapiens) (UniProt Q9UEE5).
T1 sequence (whole entry): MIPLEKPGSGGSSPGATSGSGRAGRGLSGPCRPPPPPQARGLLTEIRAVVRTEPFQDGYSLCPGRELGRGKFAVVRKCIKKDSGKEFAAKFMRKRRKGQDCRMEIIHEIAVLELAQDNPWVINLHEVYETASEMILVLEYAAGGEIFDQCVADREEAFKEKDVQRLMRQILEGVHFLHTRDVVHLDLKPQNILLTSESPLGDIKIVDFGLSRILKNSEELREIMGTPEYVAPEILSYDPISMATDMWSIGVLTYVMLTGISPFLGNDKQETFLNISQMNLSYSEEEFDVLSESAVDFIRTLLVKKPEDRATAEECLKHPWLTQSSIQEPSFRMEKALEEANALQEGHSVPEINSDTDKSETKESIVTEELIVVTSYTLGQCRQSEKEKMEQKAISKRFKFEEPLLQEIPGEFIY
The following applies: at 1 µM.

Assay [2] addresses T1, Serine/threonine-protein kinase 17A (Homo sapiens). As to conditions: at 10 µM.
Assay [3] addresses T2, Dual specificity tyrosine-phosphorylation-regulated kinase 2 (Homo sapiens) (UniProt Q92630).
T2 sequence (whole entry): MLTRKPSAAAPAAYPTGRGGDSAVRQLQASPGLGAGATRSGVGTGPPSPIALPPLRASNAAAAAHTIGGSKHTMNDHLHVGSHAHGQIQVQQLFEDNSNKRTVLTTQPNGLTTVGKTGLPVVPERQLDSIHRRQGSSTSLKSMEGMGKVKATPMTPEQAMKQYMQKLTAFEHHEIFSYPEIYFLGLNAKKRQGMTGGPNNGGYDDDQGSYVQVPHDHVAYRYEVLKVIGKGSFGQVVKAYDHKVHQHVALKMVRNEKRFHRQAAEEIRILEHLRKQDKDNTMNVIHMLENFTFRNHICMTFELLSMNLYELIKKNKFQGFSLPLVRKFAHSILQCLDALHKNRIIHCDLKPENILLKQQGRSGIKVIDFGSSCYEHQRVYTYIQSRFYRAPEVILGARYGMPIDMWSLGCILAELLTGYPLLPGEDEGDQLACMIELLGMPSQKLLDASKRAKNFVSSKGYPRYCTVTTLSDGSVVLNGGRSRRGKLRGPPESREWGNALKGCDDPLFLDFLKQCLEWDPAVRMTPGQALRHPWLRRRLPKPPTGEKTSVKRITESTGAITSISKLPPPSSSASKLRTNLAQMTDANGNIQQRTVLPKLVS
As to conditions: at 1 µM.

The target in assay [4] is T2, Dual specificity tyrosine-phosphorylation-regulated kinase 2 (Homo sapiens). As to conditions: at 10 µM.
Assay [5] concerns the target T3, Ephrin type-A receptor 1 (Homo sapiens) (UniProt P21709).
T3 sequence (whole entry): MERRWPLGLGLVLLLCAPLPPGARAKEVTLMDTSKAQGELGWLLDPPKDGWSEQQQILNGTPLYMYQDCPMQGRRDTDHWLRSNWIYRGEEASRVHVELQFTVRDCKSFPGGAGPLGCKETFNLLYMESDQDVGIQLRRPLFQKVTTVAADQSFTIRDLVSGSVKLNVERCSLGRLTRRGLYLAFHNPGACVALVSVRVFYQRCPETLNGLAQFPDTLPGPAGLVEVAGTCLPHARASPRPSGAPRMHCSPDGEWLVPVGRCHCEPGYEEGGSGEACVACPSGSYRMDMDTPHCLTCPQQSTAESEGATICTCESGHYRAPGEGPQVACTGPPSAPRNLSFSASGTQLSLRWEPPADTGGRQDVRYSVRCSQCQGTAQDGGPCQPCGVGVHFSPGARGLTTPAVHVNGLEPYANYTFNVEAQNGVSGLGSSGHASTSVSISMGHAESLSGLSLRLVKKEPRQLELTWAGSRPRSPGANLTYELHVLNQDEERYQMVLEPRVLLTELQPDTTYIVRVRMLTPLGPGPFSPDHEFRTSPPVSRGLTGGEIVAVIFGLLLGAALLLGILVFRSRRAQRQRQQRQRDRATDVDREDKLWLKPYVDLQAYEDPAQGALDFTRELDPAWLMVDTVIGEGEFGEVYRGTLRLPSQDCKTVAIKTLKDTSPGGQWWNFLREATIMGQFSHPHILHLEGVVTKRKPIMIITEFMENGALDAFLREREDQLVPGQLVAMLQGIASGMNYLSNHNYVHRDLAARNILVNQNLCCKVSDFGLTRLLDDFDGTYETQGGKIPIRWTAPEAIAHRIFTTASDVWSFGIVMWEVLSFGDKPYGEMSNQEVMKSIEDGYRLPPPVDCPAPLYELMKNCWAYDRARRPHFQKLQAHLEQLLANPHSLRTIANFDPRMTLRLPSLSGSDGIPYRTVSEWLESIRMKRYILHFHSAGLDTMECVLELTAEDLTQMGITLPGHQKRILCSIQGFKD
The following applies: at 1 µM.

Assay [6] has as its target T3, Ephrin type-A receptor 1 (Homo sapiens). The following applies: at 10 µM.
In assay [7] the target is Ephrin type-A receptor 2 (Homo sapiens) (UniProt P29317). The following applies: at 1 µM.
Assay [8] has the same target. As to conditions: at 10 µM.
For assay [9], the target named is T4, Ephrin type-A receptor 3 (Homo sapiens) (UniProt P29320).
T4 sequence (whole entry): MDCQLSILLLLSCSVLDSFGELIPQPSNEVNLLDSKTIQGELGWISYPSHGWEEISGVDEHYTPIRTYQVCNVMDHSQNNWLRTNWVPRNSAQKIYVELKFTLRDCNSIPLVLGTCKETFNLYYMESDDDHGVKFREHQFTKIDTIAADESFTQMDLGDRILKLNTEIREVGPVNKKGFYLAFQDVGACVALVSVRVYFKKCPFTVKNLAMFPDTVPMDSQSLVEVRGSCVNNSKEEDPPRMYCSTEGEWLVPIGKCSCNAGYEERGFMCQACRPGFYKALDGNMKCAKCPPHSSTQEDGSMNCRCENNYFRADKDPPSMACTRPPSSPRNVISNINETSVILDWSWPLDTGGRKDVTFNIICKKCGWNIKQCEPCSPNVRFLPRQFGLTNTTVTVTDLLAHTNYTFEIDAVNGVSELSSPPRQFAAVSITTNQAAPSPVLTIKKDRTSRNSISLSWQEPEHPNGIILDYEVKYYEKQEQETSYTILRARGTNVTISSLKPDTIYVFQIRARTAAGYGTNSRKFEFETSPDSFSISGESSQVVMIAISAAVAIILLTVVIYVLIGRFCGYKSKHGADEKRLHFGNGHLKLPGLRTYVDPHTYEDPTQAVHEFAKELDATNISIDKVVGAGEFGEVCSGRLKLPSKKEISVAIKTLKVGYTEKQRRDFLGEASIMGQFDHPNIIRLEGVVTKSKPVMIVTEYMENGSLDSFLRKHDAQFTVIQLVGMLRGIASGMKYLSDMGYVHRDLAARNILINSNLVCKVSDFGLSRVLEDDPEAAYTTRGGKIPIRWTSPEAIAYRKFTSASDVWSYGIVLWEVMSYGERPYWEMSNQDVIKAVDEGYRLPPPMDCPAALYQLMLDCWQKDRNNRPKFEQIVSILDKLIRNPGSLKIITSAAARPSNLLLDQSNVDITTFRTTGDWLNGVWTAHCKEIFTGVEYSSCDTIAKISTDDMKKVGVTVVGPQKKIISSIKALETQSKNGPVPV
As to conditions: at 1 µM.

Assay [10] concerns the target T4, Ephrin type-A receptor 3 (Homo sapiens). The following applies: at 10 µM.
Assay [11] deals with Ephrin type-A receptor 4 (Homo sapiens) (UniProt P54764). As to conditions: at 1 µM.
The target is the same in assay [12]. The following applies: at 10 µM.
In assay [13] the target is Ephrin type-A receptor 5 (Homo sapiens) (UniProt P54756). The following applies: at 1 µM.
Assay [14] shares this target. As to conditions: at 10 µM.
Assay [15] has as its target Ephrin type-A receptor 7 (Homo sapiens) (UniProt Q15375). As to conditions: at 1 µM.
Assay [16] has the same target. As to conditions: at 10 µM.
Assay [17] concerns the target T5, Ephrin type-A receptor 8 (Homo sapiens) (UniProt P29322).
T5 sequence (whole entry): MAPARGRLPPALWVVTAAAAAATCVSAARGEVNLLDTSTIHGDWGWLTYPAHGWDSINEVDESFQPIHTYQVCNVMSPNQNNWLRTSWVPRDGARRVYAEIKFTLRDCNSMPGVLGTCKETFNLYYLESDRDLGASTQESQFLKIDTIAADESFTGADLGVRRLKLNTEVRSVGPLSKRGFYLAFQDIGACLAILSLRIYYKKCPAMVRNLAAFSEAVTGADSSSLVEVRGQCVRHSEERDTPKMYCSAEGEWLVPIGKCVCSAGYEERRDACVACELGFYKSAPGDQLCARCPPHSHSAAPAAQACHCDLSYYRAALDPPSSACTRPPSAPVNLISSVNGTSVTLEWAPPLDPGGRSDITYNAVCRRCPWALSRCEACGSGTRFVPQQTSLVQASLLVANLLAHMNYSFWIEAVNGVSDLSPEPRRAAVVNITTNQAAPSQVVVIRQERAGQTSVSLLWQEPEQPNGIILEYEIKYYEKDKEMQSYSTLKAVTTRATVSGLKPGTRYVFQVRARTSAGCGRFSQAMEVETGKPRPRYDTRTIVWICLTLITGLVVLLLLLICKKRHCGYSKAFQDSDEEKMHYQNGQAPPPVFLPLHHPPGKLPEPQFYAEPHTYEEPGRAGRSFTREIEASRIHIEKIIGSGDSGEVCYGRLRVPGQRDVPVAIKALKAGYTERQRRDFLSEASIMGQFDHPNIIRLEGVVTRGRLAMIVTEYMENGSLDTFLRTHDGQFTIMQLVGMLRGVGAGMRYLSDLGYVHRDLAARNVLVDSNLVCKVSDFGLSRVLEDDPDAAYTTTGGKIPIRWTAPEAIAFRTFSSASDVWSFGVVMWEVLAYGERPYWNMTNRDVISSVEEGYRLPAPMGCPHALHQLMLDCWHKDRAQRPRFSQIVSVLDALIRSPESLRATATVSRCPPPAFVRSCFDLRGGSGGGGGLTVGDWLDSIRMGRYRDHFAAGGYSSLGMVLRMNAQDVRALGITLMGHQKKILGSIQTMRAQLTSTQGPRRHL
As to conditions: at 1 µM.

The target of assay [18] is T5, Ephrin type-A receptor 8 (Homo sapiens). The following applies: at 10 µM.
Assay [19] concerns the target T6, Ephrin type-B receptor 1 (Homo sapiens) (UniProt P54762).
T6 sequence (whole entry): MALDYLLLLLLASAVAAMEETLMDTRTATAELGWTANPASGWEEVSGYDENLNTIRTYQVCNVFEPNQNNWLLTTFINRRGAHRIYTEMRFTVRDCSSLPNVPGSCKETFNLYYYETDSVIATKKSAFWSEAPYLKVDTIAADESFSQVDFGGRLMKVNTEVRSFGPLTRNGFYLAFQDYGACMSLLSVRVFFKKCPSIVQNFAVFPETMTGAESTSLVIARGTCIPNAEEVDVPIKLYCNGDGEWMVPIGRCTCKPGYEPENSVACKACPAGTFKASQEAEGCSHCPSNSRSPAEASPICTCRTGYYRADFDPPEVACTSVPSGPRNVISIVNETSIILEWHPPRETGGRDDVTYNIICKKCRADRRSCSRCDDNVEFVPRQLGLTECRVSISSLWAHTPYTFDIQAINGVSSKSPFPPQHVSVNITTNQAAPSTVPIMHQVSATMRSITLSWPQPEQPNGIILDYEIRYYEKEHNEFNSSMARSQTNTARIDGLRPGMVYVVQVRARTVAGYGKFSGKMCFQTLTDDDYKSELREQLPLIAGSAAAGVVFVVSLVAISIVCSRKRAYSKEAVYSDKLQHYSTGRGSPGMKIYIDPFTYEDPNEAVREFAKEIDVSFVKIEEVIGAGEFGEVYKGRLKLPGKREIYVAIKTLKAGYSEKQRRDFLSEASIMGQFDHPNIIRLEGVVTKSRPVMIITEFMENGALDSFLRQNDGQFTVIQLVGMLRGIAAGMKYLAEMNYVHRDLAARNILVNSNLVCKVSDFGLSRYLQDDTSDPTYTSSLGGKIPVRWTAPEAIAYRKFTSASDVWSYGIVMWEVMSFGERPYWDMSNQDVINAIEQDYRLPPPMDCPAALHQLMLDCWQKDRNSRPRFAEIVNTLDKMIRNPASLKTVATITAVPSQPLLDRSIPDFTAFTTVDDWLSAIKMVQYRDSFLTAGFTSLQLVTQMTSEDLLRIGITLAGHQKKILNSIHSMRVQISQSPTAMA
The following applies: at 1 µM.

Sequence of Ephrin type-A receptor 5 (Homo sapiens) (P54756 whole entry): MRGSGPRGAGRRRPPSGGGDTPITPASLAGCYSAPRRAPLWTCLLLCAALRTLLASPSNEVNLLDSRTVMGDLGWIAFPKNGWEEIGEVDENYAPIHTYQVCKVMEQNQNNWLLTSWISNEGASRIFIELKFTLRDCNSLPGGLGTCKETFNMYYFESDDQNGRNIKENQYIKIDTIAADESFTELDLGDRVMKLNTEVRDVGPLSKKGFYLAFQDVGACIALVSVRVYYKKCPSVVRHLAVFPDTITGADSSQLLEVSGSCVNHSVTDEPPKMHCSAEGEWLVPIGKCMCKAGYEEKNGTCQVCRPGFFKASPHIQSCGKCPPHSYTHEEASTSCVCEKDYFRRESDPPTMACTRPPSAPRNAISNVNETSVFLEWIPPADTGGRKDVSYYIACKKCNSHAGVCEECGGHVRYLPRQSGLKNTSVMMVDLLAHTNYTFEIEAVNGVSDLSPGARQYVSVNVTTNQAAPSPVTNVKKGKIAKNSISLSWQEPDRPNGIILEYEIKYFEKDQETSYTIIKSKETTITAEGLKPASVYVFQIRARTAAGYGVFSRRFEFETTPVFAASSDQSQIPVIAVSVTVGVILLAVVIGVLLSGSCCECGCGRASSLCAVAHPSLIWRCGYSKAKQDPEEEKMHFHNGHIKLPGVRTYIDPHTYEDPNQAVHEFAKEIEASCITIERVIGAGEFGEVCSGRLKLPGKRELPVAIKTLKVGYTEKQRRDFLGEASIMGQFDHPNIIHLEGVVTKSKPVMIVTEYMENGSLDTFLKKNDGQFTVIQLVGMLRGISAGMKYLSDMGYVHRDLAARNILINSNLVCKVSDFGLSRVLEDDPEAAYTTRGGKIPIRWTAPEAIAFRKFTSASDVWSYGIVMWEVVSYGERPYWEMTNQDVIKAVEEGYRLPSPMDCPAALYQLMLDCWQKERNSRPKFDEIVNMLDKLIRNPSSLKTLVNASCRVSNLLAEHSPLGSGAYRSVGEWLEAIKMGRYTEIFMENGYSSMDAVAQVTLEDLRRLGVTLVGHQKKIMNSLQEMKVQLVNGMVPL
Sequence of Ephrin type-A receptor 7 (Homo sapiens) (Q15375 28-998 limits assumed): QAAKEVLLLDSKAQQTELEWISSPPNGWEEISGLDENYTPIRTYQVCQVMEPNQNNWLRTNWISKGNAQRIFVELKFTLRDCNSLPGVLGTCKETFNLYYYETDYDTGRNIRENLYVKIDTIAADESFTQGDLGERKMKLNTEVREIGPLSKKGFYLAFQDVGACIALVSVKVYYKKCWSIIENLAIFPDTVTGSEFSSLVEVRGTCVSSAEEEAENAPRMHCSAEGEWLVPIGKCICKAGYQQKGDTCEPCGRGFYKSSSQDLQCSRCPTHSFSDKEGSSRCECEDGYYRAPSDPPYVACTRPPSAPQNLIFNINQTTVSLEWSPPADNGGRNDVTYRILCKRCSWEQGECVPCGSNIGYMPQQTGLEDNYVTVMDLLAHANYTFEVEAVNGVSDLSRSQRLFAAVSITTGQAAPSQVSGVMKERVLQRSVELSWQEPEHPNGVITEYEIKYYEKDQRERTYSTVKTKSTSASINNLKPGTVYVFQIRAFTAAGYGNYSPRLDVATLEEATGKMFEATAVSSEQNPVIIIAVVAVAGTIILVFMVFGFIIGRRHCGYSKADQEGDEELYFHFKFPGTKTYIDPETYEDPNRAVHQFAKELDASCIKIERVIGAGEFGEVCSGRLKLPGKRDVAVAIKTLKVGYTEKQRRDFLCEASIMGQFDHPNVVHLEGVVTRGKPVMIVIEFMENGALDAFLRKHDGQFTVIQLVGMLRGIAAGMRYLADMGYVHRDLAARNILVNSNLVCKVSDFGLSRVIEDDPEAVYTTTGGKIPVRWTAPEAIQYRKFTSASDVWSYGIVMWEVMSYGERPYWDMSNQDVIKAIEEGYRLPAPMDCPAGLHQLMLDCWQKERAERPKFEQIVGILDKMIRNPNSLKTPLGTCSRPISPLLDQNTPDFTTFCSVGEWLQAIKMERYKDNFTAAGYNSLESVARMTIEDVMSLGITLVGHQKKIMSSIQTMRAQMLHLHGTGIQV
Sequence of Ephrin type-A receptor 2 (Homo sapiens) (P29317 whole entry): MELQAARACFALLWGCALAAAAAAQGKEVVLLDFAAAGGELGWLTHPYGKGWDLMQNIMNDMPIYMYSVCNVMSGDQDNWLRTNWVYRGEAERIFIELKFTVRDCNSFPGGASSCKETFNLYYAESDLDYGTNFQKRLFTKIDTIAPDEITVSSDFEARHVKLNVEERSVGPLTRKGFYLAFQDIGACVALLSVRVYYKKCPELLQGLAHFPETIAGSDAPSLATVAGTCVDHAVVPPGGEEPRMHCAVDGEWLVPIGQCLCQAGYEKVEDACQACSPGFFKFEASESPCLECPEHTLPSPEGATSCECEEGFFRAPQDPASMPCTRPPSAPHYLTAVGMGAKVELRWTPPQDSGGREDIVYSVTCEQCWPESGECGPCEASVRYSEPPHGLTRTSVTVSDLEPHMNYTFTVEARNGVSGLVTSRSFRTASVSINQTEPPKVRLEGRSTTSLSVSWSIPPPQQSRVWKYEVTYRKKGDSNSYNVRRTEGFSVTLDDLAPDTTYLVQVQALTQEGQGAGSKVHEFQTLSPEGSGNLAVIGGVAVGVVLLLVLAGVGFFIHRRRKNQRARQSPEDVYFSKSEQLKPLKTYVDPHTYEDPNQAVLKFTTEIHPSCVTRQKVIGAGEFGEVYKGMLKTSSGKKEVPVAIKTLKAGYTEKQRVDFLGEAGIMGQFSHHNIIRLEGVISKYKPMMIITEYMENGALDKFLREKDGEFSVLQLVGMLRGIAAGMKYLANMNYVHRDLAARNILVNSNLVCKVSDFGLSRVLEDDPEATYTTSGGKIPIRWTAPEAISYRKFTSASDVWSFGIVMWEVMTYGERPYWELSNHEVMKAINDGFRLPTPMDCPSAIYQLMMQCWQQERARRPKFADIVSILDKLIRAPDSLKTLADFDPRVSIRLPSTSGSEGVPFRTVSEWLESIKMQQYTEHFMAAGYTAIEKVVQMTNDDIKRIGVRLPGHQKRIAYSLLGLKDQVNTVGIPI
Sequence of Ephrin type-A receptor 4 (Homo sapiens) (P54764 whole entry): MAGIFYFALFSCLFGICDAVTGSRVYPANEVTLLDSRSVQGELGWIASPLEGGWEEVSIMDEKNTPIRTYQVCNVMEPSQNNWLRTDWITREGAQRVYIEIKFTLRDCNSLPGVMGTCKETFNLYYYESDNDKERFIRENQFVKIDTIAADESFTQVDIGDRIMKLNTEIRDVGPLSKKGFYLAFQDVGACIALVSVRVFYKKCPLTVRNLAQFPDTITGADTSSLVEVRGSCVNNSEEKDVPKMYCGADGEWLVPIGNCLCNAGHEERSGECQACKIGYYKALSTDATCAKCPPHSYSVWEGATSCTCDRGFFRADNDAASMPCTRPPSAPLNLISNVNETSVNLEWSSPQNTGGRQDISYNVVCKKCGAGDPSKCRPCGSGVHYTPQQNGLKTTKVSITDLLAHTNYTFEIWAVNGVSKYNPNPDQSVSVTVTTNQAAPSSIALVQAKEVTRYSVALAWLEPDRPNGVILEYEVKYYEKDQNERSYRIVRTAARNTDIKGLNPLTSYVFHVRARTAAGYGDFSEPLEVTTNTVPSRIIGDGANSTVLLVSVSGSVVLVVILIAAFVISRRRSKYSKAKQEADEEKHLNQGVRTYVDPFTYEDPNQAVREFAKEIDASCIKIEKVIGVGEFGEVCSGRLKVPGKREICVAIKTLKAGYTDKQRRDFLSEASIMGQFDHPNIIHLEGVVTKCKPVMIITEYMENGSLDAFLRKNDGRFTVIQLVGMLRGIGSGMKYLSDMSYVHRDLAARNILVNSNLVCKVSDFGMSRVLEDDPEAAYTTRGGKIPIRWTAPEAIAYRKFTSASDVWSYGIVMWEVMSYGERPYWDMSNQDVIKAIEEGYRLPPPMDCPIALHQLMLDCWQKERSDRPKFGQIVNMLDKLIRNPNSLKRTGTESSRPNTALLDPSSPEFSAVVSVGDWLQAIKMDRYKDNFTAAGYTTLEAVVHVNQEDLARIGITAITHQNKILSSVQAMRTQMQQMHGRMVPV

In the case of `COc1cc2ncnc(Nc3ccc(OCc4ccccc4)cc3)c2cc1OC`, the residual activity in [1] stood at 116%; in assay [2], 95%; in [3], 102%; in assay [4], 94%; in assay [5], 94%; in assay [6] it was 104%. In addition, the residual activity in assay [7] turned out to be 125%; in [8], 108%; in assay [9], 115%; in [10] it was 113%; in assay [11], 118%; in [12], 93%. Further, the residual activity in assay [13] is 116%; in [14] it was 104%; in [15] it was 109%; in assay [16], 90%; in assay [17], 118%; in [18], 101%. The residual activity in [19] was determined as 94%.
As to `COc1cc(OC)c(/C=C2\C(=O)Nc3ccccc32)c(OC)c1`, the residual activity in assay [3] stood at 102%; in [4], 93%; in assay [5] it was 89%; in assay [6], 82%; in assay [7] it was 88%; in [8], 93%. The residual activity is 97% in assay [9]; 84% in assay [10]; 103% in assay [11]; 105% in [12]; 128% in assay [13]; 101% in [14]. The residual activity in assay [15] was found to be 94%; in assay [16], 94%; in assay [17], 95%; in assay [18] it was 84%; in [19] it was 100%.
